Screening data deposited in PubChem by National Center for Advancing Translational Sciences (NCATS).
This is a sample that favours compounds with a hit; in the whole collection about 3.6% have one here.
HTT-AS promoter: activates huntingtin-antisense promoter activity; 0.24% of 48,000 active; HEK293 HTT-AS promoter firefly luciferase reporter, 24 h; response scale: percent change from vehicle, -100% = no light; Potency, µM (highest dose often 57.5 µM), inactives show top-dose activity change, positive = activation, usual class: activators; further: potency means the concentration at half of the fitted maximal effect; nearly all actives have a fitted effect of over 55% in size
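HEK293 Fluc reporter, 2,500 cells/well, 24 h pre-culture; cpds up to 57.5 uM final, 24 h 37 degrees C; Dual-Glo, 10 min RT; normalized vehicle = 0%, zero RLU = -100%.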
PMP22 txn: modulators of PMP22 gene transcription in S16 Schwann cells. AID 1508649. 2% of 43,000 active. Potency, µM (titrated, usually from 57.5 µM), for the others: at the highest dose activity change, negative = inhibition, usual class: inhibitors. S16 Pmp22-F2sN Schwann cells, FLuc/NLuc coincidence luminescence, 24 h; active means clear falling dose curves in both reporters; inconclusive means both reporters move, but less clearly or upward; inactive means either reporter flat; the % is the NLuc reporter signal; further: potency means the concentration at half of the fitted maximal effect; on the % scale 0 is the no-effect control and ±100 the full control effect
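S16(c9) Schwann cells with FLuc/NLuc coincidence reporter in the Pmp22 3' UTR; compounds pin-transferred, 24 h at 37C. Dual-luciferase read: FLuc first, then NLuc after Stop&Glo, each 10 min at room temperature.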
S16 viability: toxic to S16 Pmp22-F2sN Schwann cells; 0.48% of 43,000 active; S16 Pmp22-F2sN Schwann cells (luciferase reporters placed in the Pmp22 gene) viability, CellTiter-Glo, 24 h; AID 1508642; Potency, µM (top dose mostly 57.5 µM), inactives show top-dose activity change, negative = cytotoxicity, most hits filed as cytotoxic; further: potency means the concentration at half of the fitted maximal effect; on the % scale 0 is the no-effect control and ±100 the full control effect; nearly all actives have a fitted effect of over 65% in size
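Seed 500-1,000 S16 Pmp22-F2sN cells per well in phenol-red-free DMEM with 10% heat-inactivated FBS; pin-add 23 nL compound; incubate 24 h at 37C; add CellTiter-Glo, wait 15 min protected from light; read luminescence.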
mTORC1 inh: inhibitors of mTORC1 signaling in Tsc2-/- p53-/- MEF cells | AID 493208 | 0.78% of 44,000 active | Tsc2-/- p53-/- MEF, phospho-rpS6 immunofluorescence/PI, 24 h | Potency, µM (series often up to 38.3 µM), without a hit: at the top dose activity change, negative = inhibition, hits mostly inhibitors;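 further: potency means the concentration at half of the fitted maximal effect; plate controls were DMSO for no effect and rapamycin for full effect; nearly all actives have a fitted effect of over 50% in size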
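Immunofluorescence of rpS6 phosphorylation in Tsc2-/-, p53-/- MEFs after 24 h compound exposure, normalized to propidium iodide signal. Activity is expressed as % positive cells, thresholded with 7.5 nM rapamycin.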
HTT promoter inh: inhibits huntingtin promoter activity; HEK293 HTT promoter firefly luciferase reporter, 24 h; Potency, µM (highest dose often 57.5 µM), for inactives: top-dose activity change, negative = inhibition, actives largely listed as inhibitors; 0.93% of 48,000 active; AID 1508623; further: potency means the concentration at half of the fitted maximal effect; nearly all actives have a fitted effect of over 50% in size
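HEK293 Fluc reporter, 2,500 cells/well, 24 h pre-culture; cpds up to 57.5 uM final, 24 h 37 degrees C; Dual-Glo, 10 min RT; normalized vehicle = 0%, zero RLU = -100%.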
NLuc saturating: counter-screen for PMP22 expression modulators: NanoLuc inhibition, saturating substrate | shares compounds with PMP22 txn | Secreted NLuc enzyme (filtered S16 cell medium), Nano-Glo luminescence | Potency, µM (top dose mostly 57.5 µM), without a hit: at the top dose activity change, negative = inhibition, actives largely listed as inhibitors | 4% of 690 active | AID 1508638; further: potency means the concentration at half of the fitted maximal effect; on the % scale 0 is the no-effect control and ±100 the full control effect
NLuc Km counter: inhibits NanoLuc under Km conditions, PMP22 counter-screen; shares compounds with PMP22 txn; secreted NLuc enzyme, coelenterazine luminescence, Km conditions; Potency, µM (highest dose often 57.5 µM), without a hit: at the highest dose activity change, negative = inhibition, actives largely listed as inhibitors; 5% of 690 active; AID 1508639; further: potency means the concentration at half of the fitted maximal effect; on the % scale 0 is the no-effect control and ±100 the full control effect
FLuc counter: inhibits firefly luciferase, PMP22 counter-screen; shares compounds with PMP22 txn; purified P. pyralis FLuc, luminescence, 10 min; Potency, µM (doses to about 57.5 µM), inactives show top-dose activity, negative = inhibition, most hits filed as inhibitors; 690 tested, under 10 active; further: % of control where 0% means no effect
Target sequence (P08659 whole entry, looked up): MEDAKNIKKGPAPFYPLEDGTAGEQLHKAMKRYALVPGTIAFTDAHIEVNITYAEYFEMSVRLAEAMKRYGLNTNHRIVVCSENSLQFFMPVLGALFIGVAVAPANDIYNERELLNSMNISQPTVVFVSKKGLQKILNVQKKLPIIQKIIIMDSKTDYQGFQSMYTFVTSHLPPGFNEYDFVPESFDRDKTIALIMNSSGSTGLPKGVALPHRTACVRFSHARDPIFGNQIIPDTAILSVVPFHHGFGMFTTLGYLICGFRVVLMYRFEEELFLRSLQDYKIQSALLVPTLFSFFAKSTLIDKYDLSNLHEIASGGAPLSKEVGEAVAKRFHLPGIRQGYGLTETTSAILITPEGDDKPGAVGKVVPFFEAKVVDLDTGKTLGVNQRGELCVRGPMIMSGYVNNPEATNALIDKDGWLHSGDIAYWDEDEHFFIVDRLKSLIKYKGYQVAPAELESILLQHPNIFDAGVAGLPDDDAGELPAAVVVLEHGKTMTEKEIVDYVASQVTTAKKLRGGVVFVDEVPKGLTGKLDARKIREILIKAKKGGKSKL
S16 F2sN tox cnf: S16 Schwann cell cytotoxicity, confirmatory. S16 Schwann cells viability, CellTiter-Glo ATP luminescence, 24 h. shares compounds with PMP22 txn. Potency, µM (highest dose often 57.5 µM), for inactives: at the top dose activity change, negative = viability loss, usual class: cytotoxic. 7% of 690 active; further: potency means the concentration at half of the fitted maximal effect; on the % scale 0 is the no-effect control and ±100 the full control effect
PMP22 txn cnf: confirmation of modulators of PMP22 gene transcription in S16 cells | shares compounds with PMP22 txn | S16 Schwann cells Pmp22-F2sN, dual luciferase, 24 h | Potency, µM (series often up to 57.5 µM), without a hit: at the highest dose activity change, negative = inhibition, most hits filed as inhibitors | 22% of 690 active | AID 1508646; active means clear falling dose curves in both reporters; inconclusive means both reporters move, but less clearly or upward; inactive means either reporter flat; the % is the FLuc reporter signal; further: potency means the concentration at half of the fitted maximal effect
PMP22 HiBiT cnf: rat PMP22 protein level modulation, confirmatory; shares compounds with PMP22 txn; S16 Schwann cells Pmp22-HiBiT, luminescence, 48 h; Potency, µM (series often up to 27.9 µM), inactives show at the highest dose activity change, negative = inhibition, hits mostly inhibitors; 95 tested, under 10 active; AID 1508647
Target sequence (P25094 whole entry, looked up): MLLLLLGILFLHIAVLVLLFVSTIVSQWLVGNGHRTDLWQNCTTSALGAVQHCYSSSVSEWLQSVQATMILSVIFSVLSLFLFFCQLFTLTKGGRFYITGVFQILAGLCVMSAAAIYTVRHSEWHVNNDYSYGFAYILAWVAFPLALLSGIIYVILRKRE
* hit, by the source's call; ? = inconclusive; . = no result shown; [ ] = remark or other dose. Unless noted, the call rests on the fitted dose curve; in most records, active means well fitted curve in the direction sought with a large enough effect; inconclusive means small, poorly fitted or top-dose-only effect, or another doubt; inactive means no such curve, though single readings can be large; an effect the other way counts as inactive or inconclusive.

SMILES | HTT-AS promoter | PMP22 txn | S16 viability | mTORC1 inh | HTT promoter inh | NLuc saturating | NLuc Km counter | FLuc counter | S16 F2sN tox cnf | PMP22 txn cnf | others
Cc1ccc(CNC(=O)Cn2c(=O)n(-c3cccc(Cl)c3)c(=O)c3sc4ccccc4c32)cc1 | -15% | 9.5µM* | 5% | -5% | -11% | -7% | -3% | -4% | ? | ?
COc1ccc2c(c1)Cc1sc(NC(=O)c3cccc(Br)c3)nc1-2 | -20% | -35% | 11% | 3% | -30% | . | . | . | . | .
Cc1ccc(C)c(N2CCN(C(=O)C3CCCN(S(=O)(=O)c4ccc5c(c4)oc(=O)n5C)C3)CC2)c1 (stereo not drawn) | -33% | 15µM* | -15% | 5% | ? | -10% | 5% | 3% | -15% | ?
Cc1c(CN2CCN(C(=O)C(C)C)CC2)sc2c(N3CCOCC3)nc(-c3cnc(N)nc3)nc12 | -36% | . | . | . | ? | . | . | . | . | .
CCCCc1ccc(NS(=O)(=O)c2ccc(C)c(C(=O)N3CCN(c4cccc(C)c4C)CC3)c2)cc1 | -20% | . | . | . | -6% | . | . | . | . | .
CNC(=O)c1ccc(C)c(-n2c(C)cc(OCc3ccc(F)cc3F)c(Br)c2=O)c1 | 2% | . | . | . | -8% | . | . | . | . | .
CCC(=O)N1CCc2cc(Br)cc(S(=O)(=O)N3CCCC(C(=O)NCc4cccc(OC)c4)C3)c21 (stereo not drawn) | -17% | 14µM* | 18% | -3% | -8% | -17% | 5% | 7% | -21% | -41%
COc1ccc2c(c1)CC[C@@H](CN(C)CC(=O)O)[C@H]2c1ccccc1 | -40% | . | . | . | ? | . | . | . | . | .
Cc1ccc(CCNC(=O)c2ccc(Nc3nc4ccccc4n4nnnc34)cc2)cc1 | 3% | ? | -10% | 1% | -6% | -13% | 1% | -3% | 24µM* | ?
Cc1ccc(CSc2cn(CCNC(=O)c3cccs3)c3ccccc23)cc1 | -42% | ? | 1% | 1% | ? | . | . | . | . | .
NC(=O)c1nc(Nc2ccccc2)sc1NC(=O)c1c(F)cccc1F | ? | -21% | -12% | -19% | 14% | . | . | . | . | .
COc1cccc(Nc2c(C(N)=O)cnc3c(C)cc(S(=O)(=O)c4cccc(C(=O)N(C)C)c4)cc23)c1 | -8%[25.1 µM] | . | . | . | -15%[25.2 µM] | . | . | . | . | .
CCS(=O)(=O)c1cccc(-c2cc(C(=O)NC3CCN(C)CC3)c(C)c3[nH]c4ncc(C)cc4c23)c1 | -37% | . | . | . | ? | . | . | . | . | .
CC(=O)N1c2c(cc(Br)cc2S(=O)(=O)Nc2ccc(OC(F)(F)F)cc2)CC1C (stereo not drawn) | -63% | 16µM* | -24% | ? | 25µM* | 22µM* | 1.5µM* | -5% | 3% | -30%
O=C(NCCCN1CCN(c2ccc(F)cc2)CC1)Nc1ccccc1Cl | -17% | 13µM* | -22% | -9% | -16% | ? | 0% | 6% | ? | -14%
Cc1ccn2c(Nc3ccc4c(c3)OCCO4)c(-c3ccc(Cl)s3)nc2c1 | ? | -9% | 6% | 5% | 22% | . | . | . | . | .
CCOC(=O)c1sc2ccccc2c1S(=O)(=O)N1CCN(c2cccc(OC)c2)CC1 | -44% | 6.3µM* | ? | ? | -11% | -14% | -1% | 6% | 0% | -29%
CC(C)C(C)C=CC(C)C1CCC2C3=CC=C4CC(O)CCC4(C)C3CCC21C (stereo not drawn) | -21% | . | . | . | ? | . | . | . | . | .
COc1ccccc1NC(=O)Cn1c(=O)n(-c2cccc(Cl)c2)c(=O)c2sc3ccccc3c21 | -13% | 10µM* | 1% | 1% | -13% | -4% | 5% | 1% | ? | 6.5µM* | PMP22 HiBiT cnf=6.5µM*
CCOc1ccc(NC(=O)Cn2c(=O)n(Cc3ccc4c(c3)OCO4)c(=O)c3ccc(C(=O)NC4CCCCC4)cc32)cc1 | -16% | 17µM* | 1% | 0% | -15% | 4% | 10% | 0% | ? | 13µM*
C=CC(=O)Nc1cccc(Nc2nc(NC3CCC(N(C)C)CC3)nc3c2ncn3C(C)C)c1 (stereo not drawn) | -42% | . | . | . | -38% | . | . | . | . | .
C[C@]1(CO)CN(c2cc(C(=O)Nc3ccc4c(c3)-c3c(c(C(N)=O)nn3-c3ccc(F)cc3)CC4)c(Cl)cn2)C[C@@]1(C)CO | -42% | . | . | . | ? | . | . | . | . | .
CCN1C[C@H](C)n2c(c(O)c3c(=O)n(Cc4ccc(F)c(Cl)c4)nc(C(=O)NC)c32)C1=O | 18% | . | . | . | 0% | . | . | . | . | .
O=C(CSc1nc(-c2ccccc2)no1)N1CCN(c2ccccc2F)CC1 | -9% | -19% | 3% | 7% | 8% | . | . | . | . | .
CCc1ccccc1NC(=O)Cn1c(=O)n(Cc2ccc3c(c2)OCO3)c(=O)c2ccc(C(=O)NC3CCCCC3)cc21 | -11% | 12µM* | 12% | 0% | -12% | 1% | 5% | 4% | -29% | 11µM*
CCN(CC)CCNC(=O)c1cc(-c2ccc(Br)s2)nc2ccccc12 | -20% | 20µM* | 32µM* | ? | -28% | -13% | ? | -16% | ? | 17µM* | PMP22 HiBiT cnf=-2%
COc1ccccc1CNc1nc2c(S(=O)(=O)c3ccc(C)c(C)c3)nnn2c2ccc(Cl)cc12 | 18% | 6.3µM* | 2% | 0% | 9% | -1% | -1% | -2% | 22µM* | 7.7µM*
CCc1ccc(OCC(=O)Nc2cc3oc4ccccc4c3cc2OC)cc1 | -3% | 6.4µM* | 4% | 1% | 2% | 5% | 2% | 3% | -13% | 18µM* | PMP22 HiBiT cnf=11%
COc1ccc(-c2ccc3c(N4CCOCC4)nc(N4C[C@@H](C)O[C@@H](C)C4)nc3n2)cc1CO | -23% | . | . | . | ? | . | . | . | . | .
